# From the supplement of paper PMC12339681
# Counter-ions that a name gives are not always drawn.
# Test system: PBMC-derived induced microglia-like cells (piMGLC)
# Test: synaptosome phagocytic index relative to DMSO control (fraction of DMSO); higher = more phagocytosis
# Settings: concentration: 10 uM (2 uM for compounds listed in Table S2); pretreatment time: 24 h; assay time: 3 h
row,Compound,synaptosome phagocytic index
1,Cn1cc2cc(C(F)(F)c3nnc4ccc(-c5cnn(C6CC6)c5)nn34)c(F)cc2n1 [Bozitinib],0.851
2,Cn1nnc2c(C(N)=O)ncn2c1=O [Temozolomide],0.824
3,NC12CC3CC(CC(C3)C1)C2 [Amantadine_(hydrochloride)],1.02
4,Cc1cc(Oc2cncnc2)cc(C(=O)Nc2ccc(F)cn2)n1 [Auglurant],1.03
5,C[C@@H](C(=O)O)c1ccc(-c2ccccc2)c(F)c1 [Tarenflurbil],1.11
6,NC(=O)NO [Hydroxyurea],0.555
7,FC(F)(F)c1ccc(CNc2ccc(Cc3c[nH]c4ncc(Cl)cc34)cn2)cn1 [Pexidartinib],0.587
8,CN(C)CCc1c[nH]c2ccc(Cn3cncn3)cc12 [Rizatriptan_(benzoate)],1.11
9,COc1ccc2c(c1)c(CC(=O)O)c(C)n2C(=O)c1ccc(Cl)cc1 [Indomethacin_(sodium_hydrate)],0.618
10,NC(=O)c1cn(Cc2c(F)cccc2F)nn1 [Rufinamide],0.654
11,CC#Cc1cncc(-c2ccc3c(c2)[C@@]2(N=C(C)C(N)=N2)[C@]2(CC[C@H](OC)CC2)C3)c1 [Lanabecestat],1.03
12,Nc1nc2c(ncn2COCCO)c(=O)[nH]1 [Acyclovir],0.731
13,Cc1ccc(S(=O)(=O)/C=C/C#N)cc1,0.903
14,Nc1nc(=O)[nH]cc1F [Flucytosine],0.853
15,C[C@@H]1CN(C(=O)[C@@H]2CN(C(C)(C)C)C[C@H]2c2ccc(F)cc2F)C[C@H](C)[C@@]1(O)c1ccccc1,0.704
16,Cn1cnc2c(F)c(Nc3ccc(Br)cc3Cl)c(C(=O)NOCCO)cc21 [Selumetinib],0.811
17,CC1=NN(c2ccccc2)C(=O)C1 [Edaravone],0.555
18,O=C1CCc2ccc(OCCCCN3CCN(c4cccc(Cl)c4Cl)CC3)cc2N1 [Aripiprazole],0.885
19,C[N+]1([O-])CCN(C2=Nc3cc(Cl)ccc3Nc3ccccc32)CC1 [Clozapine_N-oxide_(dihydrochloride)],0.606
20,O=C(NCc1ccc(F)cc1)N1CCN2C(=O)OC(c3ccccc3)(c3ccccc3)C2C1 (configuration not stated),0.552
21,CCOC(=O)C1=C(C)NC(C)=C(C(=O)OC)C1c1cccc(Cl)c1Cl (configuration not stated) [Felodipine],1.04
22,OC1(CN2CCC(COc3noc4cccc(O[C@@H]5CCOC5)c34)CC2)CCOCC1,0.793
23,CS(=O)(=O)c1ccc(C(=O)Nc2ccc(Cl)c(-c3ccccn3)c2)c(Cl)c1 [Vismodegib],0.948
24,O=C(O)CCCc1ccccc1 [Sodium_4-phenylbutyrate],0.996
25,CC[C@H](COc1cccnc1C1CCN(C(=O)[C@@H](Cc2ccc(Cl)cc2Cl)NC(=O)N2CCCC2)CC1)N1CCCC1,0.292
26,COc1cc2nc(N(C)CCCNC(=O)C3CCCO3)nc(N)c2cc1OC (configuration not stated) [Alfuzosin],0.938
27,CN(C)C(=O)c1cc2cnc(Nc3ccc(N4CCNCC4)cn3)nc2n1C1CCCC1 [Ribociclib],0.78
